Reference: PubChem BioAssay (Tox21)
Unmarked numbers belong to inactive results. Inconclusive results are not listed. Entries that show only a call come without a potency. The source made the active and inactive calls. Unless noted, the call rests on the fitted dose curve; in most records, active means well fitted curve in the direction sought with a large enough effect in the repeat runs; inconclusive means weak or mixed curves; inactive means no such curve, though single readings can be large; an effect the other way counts as inactive or inconclusive.

Experiments:
[1] = qHTS assay to identify small molecule antagonists of the retinoid acid receptor (RAR) signaling pathway - cell viability counter screen (AID 1159551); further: nearly all actives have a fitted effect of over 35% in size
Method in brief: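 Luminescent ATP quantitation (CellTiter-Glo) gave cell viability in C3RL4 cells exposed to test chemicals for 6 h at 37 C alongside 1 uM final retinol.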

[2] = qHTS assay to identify small molecule antagonists of the retinoic acid receptor (RAR) signaling pathway (AID 1159552; further: nearly all actives have a fitted effect of over 50% in size)
Method in brief: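 Cells of the C3RL4 line were seeded, incubated overnight, then dosed with compounds in DMSO followed immediately by retinol (1 uM final). Six hours later luciferase detection reagent went in; signal was measured after 30 min at RT.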

[3] = qHTS assay to identify small molecule antagonists of the estrogen related receptor (ERR) signaling pathway from Tox21 library - cell viability counter screen (AID 1224834); further: nearly all actives have a fitted effect of over 30% in size
Method in brief: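 Fluorescence from CellTiter-Fluor gives the viability read-out, taken 30 min after reagent addition. Before that, ERR cells seeded 6 h earlier were incubated with compounds for 17.5 h at 37 C.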

[4] = molecular target: Luciferin 4-monooxygenase (Photinus pyralis) (UniProt P08659); test: qHTS assay to identify small molecule inhibitors of firefly luciferase (AID 1224835); further: nearly all actives have a fitted effect of over 25% in size; further: potency means the concentration at half of the fitted maximal effect
Chain of Luciferin 4-monooxygenase (Photinus pyralis) (P08659 whole entry, looked up): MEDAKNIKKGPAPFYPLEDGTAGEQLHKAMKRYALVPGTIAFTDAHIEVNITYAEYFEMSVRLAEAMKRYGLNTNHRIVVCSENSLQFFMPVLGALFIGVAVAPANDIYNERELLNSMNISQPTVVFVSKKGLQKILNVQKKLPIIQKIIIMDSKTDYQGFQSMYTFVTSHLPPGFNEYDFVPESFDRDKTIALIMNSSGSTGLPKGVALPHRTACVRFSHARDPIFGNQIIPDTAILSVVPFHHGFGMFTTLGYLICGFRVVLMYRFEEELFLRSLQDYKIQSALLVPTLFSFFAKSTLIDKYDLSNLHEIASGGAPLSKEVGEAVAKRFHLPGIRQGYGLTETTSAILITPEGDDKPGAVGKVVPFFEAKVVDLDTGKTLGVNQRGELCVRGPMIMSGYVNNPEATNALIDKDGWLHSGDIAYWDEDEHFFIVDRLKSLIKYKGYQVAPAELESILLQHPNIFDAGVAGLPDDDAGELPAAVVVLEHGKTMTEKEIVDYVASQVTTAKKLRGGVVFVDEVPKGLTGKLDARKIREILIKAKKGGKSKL
Method in brief: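 Inhibition of purified Photinus luciferase is measured by luminescence. Substrate levels (D-luciferin, ATP) sit at their KM values. Each compound is tested in a concentration series.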

[5] = qHTS assay to identify small molecule agonists of the constitutive androstane receptor (CAR) signaling pathway - cell viability counter screen (AID 1224836); further: nearly all actives have a fitted effect of over 45% in size
Method in brief: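 HepG2-CYP2B6-hCAR, 2500 cells/well, 4 h pre-incubation; cpd 15 conc + PK11195 0.75 uM final; 23 h, 37 C/5% CO2; CellTiter-Fluor, fluorescence.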

[6] = qHTS assay to identify small molecule antagonists of the constitutive androstane receptor (CAR) signaling pathway - cell viability counter screen (AID 1224837); further: nearly all actives have a fitted effect of over 45% in size
Method in brief: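 HepG2-CYP2B6-hCAR cells, 2500/well, 4 hr pre-incubation; compound titration, 15 conc.; CITCO 50 nM final; 23 hr, 37 C/5% CO2; CellTiter-Fluor, fluorescence intensity.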

[7] = molecular target: Nuclear receptor subfamily 1 group I member 3 (Homo sapiens) (UniProt Q14994); test: qHTS assay to identify small molecule antagonists of the constitutive androstane receptor (CAR) signaling pathway (AID 1224838);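 further: HepG2 cells stably expressing hCAR with CYP2B6 luciferase reporter stimulated by CITCO; nearly all actives have a fitted effect of over 40% in size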
Chain of Nuclear receptor subfamily 1 group I member 3 (Homo sapiens) (Q14994 whole entry, looked up): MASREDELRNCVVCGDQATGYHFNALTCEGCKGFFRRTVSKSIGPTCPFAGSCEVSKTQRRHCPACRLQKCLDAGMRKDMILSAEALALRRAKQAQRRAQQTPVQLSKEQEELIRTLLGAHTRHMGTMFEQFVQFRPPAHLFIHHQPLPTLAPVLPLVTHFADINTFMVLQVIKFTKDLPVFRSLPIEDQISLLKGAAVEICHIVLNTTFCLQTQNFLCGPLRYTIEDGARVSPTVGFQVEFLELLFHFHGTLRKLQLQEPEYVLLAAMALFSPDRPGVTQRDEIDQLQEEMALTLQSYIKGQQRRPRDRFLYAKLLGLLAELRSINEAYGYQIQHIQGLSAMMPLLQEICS
Method in brief: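 HepG2-CYP2B6-hCAR cells; 4 h pre-incubation; cpd (15 conc) + CITCO 50 nM final; 24 h, 37 C/5% CO2; ONE-Glo, luminescence.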

[8] = molecular target: Nuclear receptor subfamily 1 group I member 3 (Homo sapiens) (UniProt Q14994); test: qHTS assay to identify small molecule agonists of the constitutive androstane receptor (CAR) signaling pathway (AID 1224839);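 further: HepG2 cells stably carrying human CAR and a CYP2B6 luciferase reporter; nearly all actives have a fitted effect of over 15% in size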
Method in brief: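 HepG2-CYP2B6-hCAR cells, 2500/well, 4 h pre-incubation; compounds 15 conc.; PK11195 0.75 uM final; 24 h, 37 C/5% CO2; ONE-Glo luciferase read.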

[9] = qHTS assay to identify small molecule antagonists of the estrogen related receptor signaling pathway with the pleiotropic PPARgamma coactivator (PGC) from Tox21 10K library - cell viability counter screen (AID 1224840; active means well fitted cell-killing curve with a large enough effect in the repeat runs, not every such curve was filed as active; further: nearly all actives have a fitted effect of over 40% in size)
Method in brief: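 PGC/ERR cells, 2,000/well; 6 h pre-incubation 37 C/5% CO2; cpd in DMSO via pin tool; 17.5 h 37 C; CellTiter-Fluor, 30 min; fluorescence.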

[10] = molecular target: Thyrotropin receptor (Homo sapiens) (UniProt P16473); test: qHTS assay to identify small molecule agonists of the thyroid stimulating hormone receptor (TSHR) signaling pathway (AID 1224843; calls by dose curve; further: nearly all actives have a fitted effect of over 45% in size)
Chain of Thyrotropin receptor (Homo sapiens) (P16473 whole entry, looked up): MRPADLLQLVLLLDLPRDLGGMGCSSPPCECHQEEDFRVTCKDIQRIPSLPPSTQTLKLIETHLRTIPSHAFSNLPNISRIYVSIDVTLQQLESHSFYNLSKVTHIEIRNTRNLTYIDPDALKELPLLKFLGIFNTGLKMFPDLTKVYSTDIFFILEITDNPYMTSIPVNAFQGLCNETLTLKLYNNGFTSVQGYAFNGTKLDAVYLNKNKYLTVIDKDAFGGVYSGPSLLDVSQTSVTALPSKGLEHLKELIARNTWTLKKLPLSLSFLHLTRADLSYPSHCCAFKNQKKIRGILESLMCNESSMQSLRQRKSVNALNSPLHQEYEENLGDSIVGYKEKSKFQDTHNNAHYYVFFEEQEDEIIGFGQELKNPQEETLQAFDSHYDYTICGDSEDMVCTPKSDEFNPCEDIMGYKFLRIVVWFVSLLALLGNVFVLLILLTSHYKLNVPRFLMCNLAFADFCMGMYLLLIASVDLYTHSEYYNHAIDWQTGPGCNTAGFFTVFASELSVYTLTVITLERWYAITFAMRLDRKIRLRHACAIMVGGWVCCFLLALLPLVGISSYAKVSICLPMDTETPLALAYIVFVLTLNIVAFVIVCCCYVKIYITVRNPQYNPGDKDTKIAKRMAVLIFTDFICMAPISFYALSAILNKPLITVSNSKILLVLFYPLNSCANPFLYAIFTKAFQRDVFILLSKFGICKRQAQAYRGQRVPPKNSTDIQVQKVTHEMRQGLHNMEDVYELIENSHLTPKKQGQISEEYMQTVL
Method in brief: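 HEK293 cells stably bearing the thyrotropin receptor were plated at 800 cells/well and challenged with compound (30 min, RT). Accumulated cAMP was quantified via cAMP-d2 competing for cryptate-tagged antibody.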

[11] = qHTS assay to identify small molecule agonists of the hypoxia (HIF-1) signaling pathway - cell viability counter screen (AID 1224844; calls by dose curve; further: nearly all actives have a fitted effect of over 50% in size)
Method in brief: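 ME-180 HRE-bla cells, 2,000/well, 0.5% dialyzed FBS; 5 hr settle, 17 hr compound at 37C/5% CO2; CCF4-AM reporter read first, then CellTiter-Glo luminescence after 30 min RT.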

[12] = qHTS assay to identify small molecule agonists of H2AX (AID 1224845; active means well fitted activation curve with a large enough effect in the signal ratio in the repeat runs, not every such curve was filed as active; the % refers to the signal ratio)
Method in brief: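 Phospho-H2AX Ser139 measured by HTRF (ex 320 nm; em 665 and 620 nm) after 24 hr antibody incubation. Compounds, 15 concentrations, 0.76% DMSO, were applied to CHO-K1 cells for 3hr at 37C before lysis.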

[13] = qHTS assay to identify small molecule agonists of the hypoxia (HIF-1) signaling pathway (AID 1224846; active means well fitted activation curve with a large enough effect in the signal ratio in the repeat runs, not every such curve was filed as active; the % refers to the signal ratio)
Method in brief: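 Cell line: CellSensor HRE-bla ME-180; 2,000 cells/well; 0.5% dialyzed FBS; 5 h preincubation; DMSO compound pin transfer; 17 h, 37C, 5% CO2; CCF4-AM added; bla FRET signal scored for activation.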

[14] = qHTS assay to identify small molecule agonists of H2AX - cell viability counter screen (AID 1224847; calls by dose curve;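 further: wild-type CHO-K1 cells; top concentration of the series differs between compounds; nearly all actives have a fitted effect of over 30% in size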)
Method in brief: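 Cells plated first: CHO-K1, 1000 per well in 10% FBS medium, incubated overnight at 37C. Then 15-point compound titration added (final DMSO 0.76%) for 3 hr. Finally CellTiter-Glo added and luminescence read.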

[15] = qHTS RealTime-Glo MT Cell Viability Assay in HepG2 cells - 24 hour (AID 1224867); further: nearly all actives have a fitted effect of over 50% in size
Method in brief: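 HepG2 suspension premixed with RealTime-Glo reagents is plated at 600 cells per well and left 5 h at 37 C/5% CO2. Compounds in DMSO then go in, and bioluminescence reflecting viable cell number is recorded over 40 h.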

[16] = qHTS assay to identify small molecule antagonists of the estrogen related receptor signaling pathway with the pleiotropic PPARgamma coactivator (PGC) from Tox21 10K library (AID 1224841; call rule not given here; further: actives are mostly falling curves and most rising ones were filed inactive; nearly all actives have a fitted effect of over 50% in size)
Method in brief: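 PGC/ERR cell line, 2,000 cells/well; 6 h pre-incubation 37 C/5% CO2; compounds (DMSO) pinned in; 18 h, 37 C; One-Glo, 30 min RT; luminescence.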

[17] = qHTS assay to identify small molecule agonists of the estrogen related receptor (ERR) signaling pathway from Tox21 library (AID 1224849; calls by dose curve; further: nearly all actives have a fitted effect of over 15% in size); details: ERR reporter cell line, ONE-Glo luciferase, 18 h; at 92.4 µM (top of the series) unless noted
Method in brief: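 ERR cells, 6 h pre-incubation 37 C/5% CO2; cpd in DMSO pinned; 18 h 37 C; ONE-Glo added, 30 min RT; luminescence read. Agonist mode, qHTS.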

[18] = qHTS assay to identify small molecule agonists of the retinoic acid receptor (RAR) signaling pathway (AID 1159553)
Method in brief: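 Luminescence from a RARE-driven luciferase reporter in C3RL4 cells served as the read-out, measured after 30 min with detection reagent at room temperature. Compounds in DMSO were applied for 6 hr at 37 C following overnight seeding.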

[19] = qHTS assay to identify small molecule agonists of the estrogen related receptor signaling pathway with the pleiotropic PPARgamma coactivator (PGC) from Tox21 10K library (AID 1224842); further: nearly all actives have a fitted effect of over 15% in size
Method in brief: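 Luminescence from One-Glo (30 min, room temperature) measured after PGC/ERR cells had 18 h at 37 C with pinned compound (23 nL in DMSO). Cells had been seeded at 2,000 per well and pre-incubated 6 h.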

[20] = qHTS assay to identify small molecule antagonists of the estrogen related receptor (ERR) signaling pathway from Tox21 library (AID 1224848); further: nearly all actives have a fitted effect of over 50% in size
Method in brief: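 Reading was by luminescence 30 min after ONE-Glo addition. Before that, ERR cells at 2,000 per well had rested 6 h at 37 C/5% CO2 and then received pin-tooled compounds in DMSO for 18 h at 37 C.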

Row | Structure (SMILES) | outcome [1] | outcome [2] | outcome [3] | Potency [4] | outcome [5] | outcome [6] | outcome [7] | Potency [8] | outcome [9] | Potency [10] | outcome [11] | outcome [12] | outcome [13] | outcome [14] | outcome [15] | Potency [16] | activity change, positive = activation [17] | Potency [18] | Potency [19] | outcome [20]
1 | Cc1ccccc1C#N | inactive | inactive | inactive | inactive | inactive | inactive | inactive | inactive | inactive | inactive | inactive | inactive | inactive | inactive | inactive | – | – | – | – | –
2 | CC(=O)SC[C@@H](C)C(=O)N1CCC[C@H]1C(=O)N[C@@H](Cc1ccccc1)C(=O)O | inactive | inactive | inactive | inactive | inactive | inactive | – | – | inactive | inactive | inactive | inactive | inactive | inactive | inactive | inactive | 7.31% [at 42.5 µM] | – | – | –
3 | O=C(O)/C=C(\CC(=O)O)C(=O)O | inactive | inactive | inactive | inactive | inactive | inactive | – | inactive | inactive | inactive | inactive | inactive | – | inactive | inactive | – | – | – | – | –
4 | COc1cc(S(N)(=O)=O)cc(C(=O)O)c1OC | inactive | inactive | – | inactive | inactive | – | – | – | inactive | inactive | inactive | inactive | inactive | inactive | inactive | – | – | – | – | –
5 | Cc1ccc(OC(=O)CC(C)C)cc1 | – | inactive | inactive | 35.6 µM (active) | inactive | inactive | inactive | inactive | inactive | inactive | inactive | inactive | inactive | inactive | inactive | inactive | -0.118% | inactive | inactive | inactive
6 | CC(C)(C)OC=O | inactive | inactive | inactive | – | inactive | – | – | – | inactive | inactive | inactive | inactive | inactive | inactive | inactive | – | – | – | – | –
7 | CNC(C)=O | inactive | inactive | inactive | inactive | inactive | inactive | – | inactive | inactive | inactive | inactive | inactive | inactive | inactive | inactive | – | – | – | – | –
8 | NNC(=O)CCCCC(=O)NN | – | inactive | inactive | inactive | inactive | inactive | inactive | inactive | inactive | – | inactive | inactive | inactive | inactive | inactive | inactive | 0.359% | inactive | inactive | –
